# Reference: PubChem BioAssay (NCI)
# This is part of a sample that, as a whole, favours compounds with a hit. Of some 83,000 tested, about 20% had one in any assay.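 Cell lines were cultured in 96-well plates, exposed to a single compound concentration, and assessed for percent growth 48 hours later.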 A number with no mark means an inactive call. Active and inactive are the calls of the source. How the source made its calls: active means growth percent below 10; inactive means the rest.
# Test system: HS 578T breast
# Test: NCI-60 one-dose screen, 48 h (100 = growth as untreated, 0 = no growth, -100 = all killed)
# Conditions: 10 µM unless noted
row,SMILES,growth
1,O=c1[nH]c2c(s1)CCCC2CN1CCCCC1 (stereo unspecified),105%
2,O=C(N/N=C/c1cccc(O)c1)c1ccccc1Nc1cccc(C(F)(F)F)c1,91.8%
3,COc1cc2nc(-c3ccc(C#N)cc3)[nH]c(=O)c2cc1OC,106%
4,O=C(Nc1ccccc1)Oc1ccccc1-c1ccccc1,93.3%
5,O=C1Nc2c(ccc(Cl)c2Cl)/C1=C/c1ccccn1,63.9%
6,COc1cc2nnn3c4ncccc4c(N=O)c3c2cc1OC,116%
7,C(=N\Nc1ncc(-c2cc3cc4c(cc3o2)OCO4)s1)/c1c[nH]c2ccccc12,-6.98% (active)
8,C1=C2CNCC3=Cc4ccc5ccccc5c4OC23Oc2c1ccc1ccccc21,52.5%
9,Nc1cc(N)c2cccnc2c1O,63.6%
10,CC1=NNC(=O)C1CCC(=O)N/N=C(\C)c1ccc2ccccc2c1 (stereo unspecified),114%
11,COc1ccc(CNC(=O)COc2ccc(/C=N/Nc3nc4ccccc4s3)cc2)cc1,13.3%
12,CCCN=C(N)c1ccc(NC(=O)c2ccc(C(=O)Nc3ccc(C(N)=NCCC)cc3)cc2)cc1,102%
13,BrC(Br)(Br)c1cnc2ccccc2n1,66.7%
14,O=C1/C(=C\c2cn(Cc3ccccc3)c3ccc(Br)cc23)c2ccccc2N1c1c(Cl)cccc1Cl,110%
15,COc1ccc(-n2cc(-c3cc(OC)c(OC)c(OC)c3)n(C(C)=O)c2=O)cc1,92.3%
16,O=C(N/N=C/c1ccc(O)c(O)c1)c1sc2ccccc2c1Cl,84.4%
17,COc1ccc(OC)c(/C=C/[C@H]2O[C@@H](C)[C@H](O)[C@@H]2O)c1,111%
18,Cn1ncc2c(Nc3ccccc3Cl)nc(Cl)nc21,136%

row,SMILES,growth
1,CCN(CCNc1cc(OC)cc2cccnc12)CCc1ccccc1,85.6%
2,CCCC/C(=N\N=C(N)N)c1ccc(F)cc1,26.1%
3,CCOC(=O)C1=C(C)NC(C)=C(C(=O)OCC)C1c1cc(Br)c(O)c(OC)c1,4.37% (active)
4,COc1nccnn1,86.7%
5,COC(=O)C1NC(=S)N(c2ccc(Cl)cc2)C1/C=C/c1ccccc1 (stereo unspecified),107%
6,COc1cc(CCNc2nc3cc(N)cc(N)c3nc2-c2ccccc2)cc(OC)c1,-70.5% (active)
7,O=C(O)/C=C\C(=O)N1C/C(=C\c2ccccc2Cl)C(=O)/C(=C/c2ccccc2Cl)C1,47.1%
8,O=C1/C(=C/c2ccc(O)cc2)COc2ccc(-c3ccccc3)cc21,88.2%
9,Cc1[nH]n(-c2cccc(Cl)c2)c(=O)c1/C=C1\C=Nc2ccc(Br)cc21,0.668% (active)
10,CO[C@@H]1[C@H](N(C)C(=O)c2ccccc2)C[C@@H]2O[C@]1(C)n1c3ccccc3c3c4c(c5c6ccccc6n2c5c31)C(=O)NC4=O,20.5%
11,Cc1cc2cc3cc(C)c(N)cc3[n+](C)c2cc1N,9.56% (active)
12,CNC(=O)Nc1ccc(-c2nc(N3CCOCC3)nc3c2cnn3C2CCOCC2)cc1,-24.9% (active)
13,COc1ccc(/C=N/NC(=O)c2cccc3cc[nH]c23)cc1O,15.2%
14,NC(=S)N/N=C(/c1ccccc1)c1ccccc1N,97.2%
15,CCCOc1nc(SCCC)nc2c1cnn2-c1ccccc1,126%
16,COc1ccc(-c2cnnc3c(-c4cccc(C(F)(F)F)c4)cnn23)cc1,20.1%
17,COc1ccc(C2CC(n3nnnc3-c3ccccc3)=NN2)cc1 (stereo unspecified),99%
18,O=C1Nc2ccccc2/C1=C\c1cccc(/C=C2/C(=O)Nc3ccccc32)n1,-39.2% (active)
